A selection: hits, their analogues and other compounds. The true share with any hit is near 12%.
SARS PLP yeast = qHTS of Yeast-based Assay for SARS-CoV PLP. AID 485353, 2010. 330,000 tested, 0.19% active. Potency, µM (series often up to 32.9 µM), without a hit: at the top dose activity, positive = growth rescue, usual class: activators. S. cerevisiae expressing SARS-CoV PLpro, growth rescue; calls by dose curve; note: 0% is about no effect; nearly all actives have a fitted effect of over 55% in size
Pf growth 48h = Primary qHTS for delayed death inhibitors of the malarial parasite plastid, 48 hour incubation; P. falciparum luciferase growth in erythrocytes, 48 h; Potency, µM (top dose mostly 28.7 µM), for inactives: at the top dose activity change, negative = inhibition, most hits filed as inhibitors; 310,000 tested, 5.9% active; note: % is set by controls: 0 for no effect and ±100 for the full control effect
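Erythrocytes infected with P. falciparum carrying an integrated firefly luciferase reporter (2% hematocrit, 0.1% parasitemia final) were exposed to compounds in RPMI 1640 with 0.5% Albumax at 37 C, 5% CO2. Growth inhibition was scored as reduced luminescence.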
Sm TGR inh = qHTS Assay for the Inhibitors of Schistosoma Mansoni Peroxiredoxins. purified TGR, DTNB reduction, TNB absorbance 405 nm. Potency, µM (series often up to 114 µM), without a hit: top-dose activity change, negative = inhibition, actives largely listed as inhibitors. 360,000 tested, 3% active; note: % is set by controls: 0 for no effect and ±100 for the full control effect; nearly all actives have a fitted effect of over 60% in size
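Kinetic colorimetric format: TGR-catalysed, NADPH-driven DTNB reduction monitored via TNB absorbance. Enzyme dispensed at 20 nM; compound exposure 15 min at room temperature before reaction start.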
Pf growth 96h = Primary qHTS for delayed death inhibitors of the malarial parasite plastid, 96 hour incubation; 320,000 tested, 6.9% active; P. falciparum luciferase reporter growth, 96 h; AID 504834, 2011; Potency, µM (titrated, usually from 28.7 µM), for the others: top-dose activity change, negative = inhibition, usual class: inhibitors; note: % is set by controls: 0 for no effect and ±100 for the full control effect
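P. falciparum expressing integrated firefly luciferase grown in erythrocytes (2% hematocrit, 0.05% parasitemia final) with compounds for 96 hours at 37 C, 5% CO2. Growth inhibition read as loss of luminescence after adding luciferase detection reagent.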
Numbers without * were called inactive; i = inactive; ? = inconclusive; / = no result shown; [ ] = dose if it differs, or a comment. Unless noted, calls come from the whole dose curve; as a rule, active = well fitted curve in the direction sought with a large enough effect; inconclusive = small, poorly fitted or top-dose-only effect, or another doubt; inactive = no such curve, though single readings can be large; an effect the other way counts as inactive or inconclusive. Potency is the fitted concentration of half-maximal effect.

SMILES | SARS PLP yeast | Pf growth 48h | Sm TGR inh | Pf growth 96h
O=C(CN1C(=O)NC2(CCc3ccccc32)C1=O)Nc1ccccc1Cl (stereo not drawn) | 2% | / | / | /
Cc1ccnc(Sc2ccc([N+](=O)[O-])cc2[N+](=O)[O-])n1 | -24% | / | ? | ?
Cc1cccc(N(C(=O)C(F)(F)F)C(C(=O)NC2CCCCC2)c2cccs2)c1 (stereo not drawn) | -1% | ? | 7% | 9%
CC12CCC(C/C1=N/NC(=O)Nc1ccccc1)C2(C)C (stereo not drawn) | 6% | 47% | -4% | 36%[5.75 µM]
Cc1cc(S(=O)(=O)NCc2ccc(S(N)(=O)=O)cc2)c(C)s1 | -2% | -6% | 5% | ?
Cc1cccc(OCCOc2ccccc2C=C(C#N)C#N)c1 | -36% | 3% | 2.5µM* | 25%
COc1ccc(-c2cc(C(F)F)nc(-n3nc(C)cc3C)n2)cc1 | 14% | 8.3µM* | 1% | ?
Cc1ccc2c(=O)cc(C(=O)Nc3sc4c(c3C(N)=O)CCCC4)oc2c1 | / | / | 12% | /
Cc1ccc(OCC(=O)OCC(=O)c2ccccc2)cc1C | -1% | 17% | 10% | ?
CCOc1ccccc1N1CCN(C(=O)c2ccc(OCC(=O)N3CCOCC3)c(OC)c2)CC1 | -5% | 2% | -19% | 11%
Cc1[nH]c2ccccc2c1NC(=O)CN1CCN(C(=O)c2ccco2)CC1 | -1% | ? | 32µM* | ?
CNC(=S)N(CCc1ccccc1)Cc1cc2cc(OC)c(OC)cc2[nH]c1=O | 8% | ? | 9% | ?
O=C(COc1ccccc1)NNc1c2ccccc2nc2ccccc12 | -19% | 5.2µM* | 6% | -12%
COc1ccc(C(=O)NCCS(=O)(=O)N(C)Cc2ccccc2)cc1 | 3% | -11% | 6% | 2%
O=C(Nc1ccc(N2CCN(C(=O)c3cccs3)CC2)cc1)c1ccco1 | -4% | -15% | -2% | ?
CN1C(=O)CC(Sc2ccccc2C(=O)O)C1=O (stereo not drawn) | -3% | 47% | ? | 94%
COc1ccccc1N1CCN(C(=O)c2ccccc2NC(=O)C2CCCCC2C(=O)O)CC1 (stereo not drawn) | 9% | 15% | -1% | 7.4µM*
CN(C)S(=O)(=O)c1ccc(C(=O)Oc2cc(=O)[nH]c3ccccc23)cc1 | 7% | 12% | 20µM* | 8.3µM*
CN1CCC(NCCC(c2ccc(F)cc2)c2ccc(Cl)cc2)CC1 (stereo not drawn) | -1% | 1.7µM* | -21% | 1.9µM*
O=C(CN1CCN(S(=O)(=O)c2ccccc2)CC1)N1CCCCC1 | -6% | -3% | -1% | ?
COc1cnc(-c2ccccn2)nc1Sc1ccc(C)cc1 | ? | 12µM* | 2% | ?
COc1cccc(CN2CCCN(CC(=O)Nc3ccc4c(c3)OCCO4)S2(=O)=O)c1 | / | / | 5% | /
COc1cc(CNCc2ccncc2)cc(OC)c1OC | -1% | 31% | -30% | 227%
COc1ccc(CCNC(=O)c2coc(=O)c(Br)c2)cc1 | 1% | 5% | -13% | 0%
O=C(c1cc(Br)c(Br)s1)N1CCc2ccccc2C1 | -13% | / | / | /
SMILES | SARS PLP yeast | Pf growth 48h | Sm TGR inh | Pf growth 96h
Cc1cc(OCC(=O)Nc2nc3c(s2)CCCC3)cc(C)c1Cl | / | / | -6% | /
COc1ccc(N(C(=O)CCl)C(C(=O)NCCc2ccccc2)c2cccs2)cc1 (stereo not drawn) | -27% | 15µM* | 10µM* | 103%
CCCCC(CC)C(=O)Nc1cc(C(=O)NCc2ccc(C)cc2)ccc1N1CCC2(CC1)CC(c1cccc(Br)c1)=NO2 (stereo not drawn) | -4% | 2.3µM* | -5% | 2.1µM*
COc1cc(OC)cc(-c2c(-c3cccs3)c3cc(-c4ccc5cc[nH]c5c4)ccc3n2C)c1 | -1% | 10µM* | -22% | ?
COc1ccccc1CN1COc2ccc3c(C)cc(=O)oc3c2C1 | / | / | 16% | /
Nc1cccc(-n2nnnc2CN2CCOCC2)c1 | 13% | 0% | -2% | 10µM*
Cc1[nH]n(C(N)=S)c(=O)c1N=Nc1ccc2ccccc2c1 | -20% | 28% | ? | 4.7µM*
CCCCn1nc(C(=O)Nc2cc(C(F)(F)F)ccc2N2CCOCC2)ccc1=O | 1% | 12µM* | 3% | ?
COCCN1Cc2cccc(C(=O)Nc3ccc(C)cc3)c2C1=O | -9% | -18% | 2% | ?
CC[C@]12CCCN3CCc4c(n(c5ccccc45)[C@](O)(C(=O)OC)C1)[C@@H]32 | -12% | ? | -6% | 2%
CN(Cc1nc2ccccc2n1C)S(C)(=O)=O | 5% | 38% | -8% | i
CC(=O)Nc1ccc(N(C)C)cc1[N+](=O)[O-] | 5% | 2.6µM* | -6% | 0%
CCN(CC)C(=O)CSc1nc2sc3c(c2c(=O)n1CCOC)CCC3 | -1% | ? | 3% | ?
Cc1cccc(C)c1NC(=O)CNC(=O)c1ccc(S(=O)(=O)NCc2ccco2)cc1 | -2% | -12% | 20µM* | -30%
N#C/C(=C\c1cccnc1)C(=O)NC1CCCCC1 | -46% | 10µM* | -1% | ?
CCN(CC(=O)Nc1ccccc1OC)C(=O)c1ccc(N(C)S(=O)(=O)c2ccc(C)cc2)cc1 | 0% | -2% | 9% | ?
Cn1c(=O)[nH]c(=O)c2c1nc(N1CCCC1)n2CCCSc1nnnn1-c1ccccc1 | -7% | ? | -6% | 6.6µM*
CC1CC(C)CN(CC(O)COCCOc2ccc(Br)cc2)C1 (stereo not drawn) | -8% | 9.3µM* | 3% | ?
CCOC(=O)c1[nH]c(C)c(C(=O)OCCOc2cccc(C)c2)c1C | 23% | 7.4µM* | 8% | 2.6µM*
Cc1ccc(C)c(CSc2nc3ccncc3n2Cc2nc(-c3ccccc3Cl)oc2C)c1 | / | / | -15% | /
COc1cc(OC)c(OC)cc1CN1CCN(Cc2ccco2)CC1 | 0% | 0% | 1% | ?
COc1cc(NC(=O)CSc2nc3cc(C)ccc3cc2C)c(C(=O)O)cc1OC | 25% | 14% | -2% | 9.3µM*
COc1cc(C2c3c(n[nH]c3C)C(=O)N2c2ccc(C)cc2)ccc1O (stereo not drawn) | 3% | 35% | ? | 32%
CC(=O)Nc1ccc(C(=O)Nc2ccc(S(=O)(=O)N3CCOCC3)cc2)cc1 | 3% | ? | -1% | 8.3µM*
COc1ccc(-c2cn3cccnc3n2)cc1NC(=O)c1cc(OC)c(OC)c(OC)c1 | -2% | 0% | 1% | ?
COc1ccc(-c2ncc(CN3CCC(CO)(Cc4cccc(OC)c4)CC3)cn2)cc1 | 0% | 10µM* | 8% | ?
C[N+]1=C(/C=C/Nc2ccccc2Cl)C(C)(C)c2ccccc21 | -7% | 12µM* | -27% | ?
C=CCOc1c(Br)cc(CNc2ccc(NC(=O)C(C)C)c(OC)c2)cc1OC | -4% | ? | -6% | 8.3µM*
